# Measured values from PubChem BioAssay (NCI).
# About 83,000 compounds went through this panel and 20% of them were active in at least one assay; those are over-represented in the sample as a whole.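 Interpretation: 100, growth as untreated; towards 0, rising growth inhibition; 0, no net growth; 0 to -100, cell death. Compounds scoring below 10 were considered active.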 Values without a mark were called inactive. Active and inactive are the calls of the source.
# Tests used:
# Assay in all cases: NCI-60 one-dose screen, 48 h (100 = growth as untreated, 0 = no growth, -100 = all killed)
# Conditions in all cases: 10 µM unless noted
# NCI-H23 lung = test system: NCI-H23 lung
# NCI-H226 lung = test system: NCI-H226 lung
# NCI-H322M lung = test system: NCI-H322M lung
# HOP-62 NSCLC = test system: HOP-62 NSCLC
# NCI-H460 lung = test system: NCI-H460 lung
# HOP-92 NSCLC = test system: HOP-92 NSCLC
# NCI-H522 lung = test system: NCI-H522 lung
# A549/ATCC NSCLC = test system: A549/ATCC NSCLC
# 786-0 renal = test system: 786-0 renal
# COLO 205 colon = test system: COLO 205 colon
# DU-145 prostate = test system: DU-145 prostate
# K-562 leukemia = test system: K-562 leukemia
# MALME-3M melanoma = test system: MALME-3M melanoma
# MDA-MB-231 breast = test system: MDA-MB-231 breast
# RXF 393 renal = test system: RXF 393 renal
# SF-268 CNS = test system: SF-268 CNS
# SF-295 CNS = test system: SF-295 CNS
# SF-539 CNS = test system: SF-539 CNS
# M14 melanoma = test system: M14 melanoma
Structure (SMILES),growth (NCI-H23 lung),growth (NCI-H226 lung),growth (NCI-H322M lung),growth (HOP-62 NSCLC),growth (NCI-H460 lung),growth (HOP-92 NSCLC),growth (NCI-H522 lung),growth (A549/ATCC NSCLC),growth (786-0 renal),growth (COLO 205 colon),growth (DU-145 prostate),growth (K-562 leukemia),growth (MALME-3M melanoma),growth (MDA-MB-231 breast),growth (RXF 393 renal),growth (SF-268 CNS),growth (SF-295 CNS),growth (SF-539 CNS),growth (M14 melanoma)
CCc1cccc(CC)c1NC(=O)c1sc2nc3c(cc2c1N)CCCC3,87%,83.2%,92.8%,50.5%,91.1%,51.2%,41.9%,69.7%,87.8%,105%,98.6%,26.6%,54.3%,79.5%,81.6%,82.6%,45.7%,74.5%,52%
CCN(CC)C(=O)CCCCCn1c2ccccc2c2c3c(c4c5ccccc5[nH]c4c21)C(=O)N(O)C3=O,46.8%,69.9%,81.8%,-26.4% (active),53.1%,78.5%,-66.5% (active),87.2%,78.1%,-7.19% (active),69%,40.8%,102%,42.9%,45.6%,51.6%,62.5%,39.7%,53.9%
Oc1ccc(CCC2CCCC(CCc3ccc(OCCF)cc3)N2)cc1 (stereo not given),87.3%,99.3%,106%,95.6%,102%,75.3%,95.3%,91%,95.9%,97.2%,109%,66%,117%,88.9%,84.7%,99.1%,96.4%,104%,90.4%
Cn1c2ccccc2c2c3c(c4c5cccnc5[nH]c4c21)C(=O)N(O)C3=O,15.1%,74.3%,62.6%,15.3%,14.7%,78.9%,47.6%,62.3%,36.6%,22.4%,26.5%,29.8%,58.2%,68.8%,59.5%,38.2%,37.6%,16.6%,20.5%
COc1cccc(-c2nn(-c3ccccc3)cc2-c2ccnc(NCCNS(=O)(=O)c3ccccc3)c2)c1,39.5%,41.2%,62.8%,58.6%,28.6%,19.4%,9.95% (active),34.4%,42.7%,10.6%,57.5%,6.57% (active),69.1%,18.4%,63.7%,50%,20.6%,57.1%,29.8%
Nc1c(C(=O)Nc2c(Cl)cccc2Cl)sc2nc3c(cc12)C(=O)CCC3,48.5%,71.2%,56.7%,30.7%,12.9%,42.6%,6.59% (active),38%,29%,7.4% (active),41.1%,16.6%,35.2%,51.1%,23.7%,57.8%,18.8%,5.18% (active),12.1%
c1ccc(CN2C(c3ccccc3)=Nc3ccccc3C2c2c[nH]c3ccccc23)cc1 (stereo not given),27.4%,59.3%,60.6%,47.1%,43.4%,-2.7% (active),51.7%,65.5%,46.7%,18.3%,85.4%,4.88% (active),55.1%,26.7%,42.9%,71.2%,45.6%,58.1%,28.9%
Nc1ccc(Cl)cn1,97.7%,95%,104%,95%,105%,87%,82.9%,87.7%,106%,108%,106%,107%,99.7%,101%,113%,100%,97.3%,96.4%,105%
COc1cccc(-c2nn(-c3ccccc3)cc2-c2ccnc(NCCCNS(=O)(=O)c3ccc(Br)cc3)c2)c1,52.9%,51.9%,74.4%,81%,44.3%,34.6%,54.4%,47.7%,46.4%,20.8%,72.6%,19.1%,71.9%,42.4%,44.7%,55.2%,37.7%,76.3%,47.4%
O=S(=O)(NCCNc1cc(-c2cn(-c3ccccc3)nc2-c2cccc(O)c2)ccn1)c1cccc(F)c1,45.8%,55.3%,56.2%,56.7%,33.1%,51.1%,26.7%,42.4%,16.8%,-4.68% (active),63.5%,7.94% (active),64.9%,11.5%,62.3%,54.9%,22.4%,51.2%,31.8%
COc1ccc2c3c(c4ccccc4cc13)C(=O)N(CCN(C)CCN)C2=O,-71.4% (active),-67.4% (active),-44.4% (active),-77.4% (active),-69.2% (active),-7.66% (active),-77.2% (active),-78.3% (active),-97.9% (active),-82.7% (active),-86.6% (active),-68% (active),-75.7% (active),-72.1% (active),-94.3% (active),-67.5% (active),-88.9% (active),-83% (active),-83.2% (active)
CC(=O)OCCCCCCn1c2ccccc2c2c3c(c4c5ccccc5n(C)c4c21)C(=O)N(O)C3=O,68%,63.7%,77.4%,58.7%,48.1%,101%,50.4%,94.5%,88%,70.1%,89.9%,59.7%,115%,64.5%,100%,70.2%,91.5%,94.3%,65.4%
COC(=O)[C@]12CC[C@@H](C)[C@H](C)[C@@H]1C1=CC[C@@H]3[C@@]4(C)C=C(O)C(=O)C(C)=C4CC[C@@]3(C)[C@]1(C)CC2,22.1%,22.4%,82.6%,56.4%,46.8%,26.4%,-14.1% (active),39.5%,68%,37.1%,54.4%,19.3%,86.2%,5.7% (active),27.6%,60%,34.7%,32.3%,24.9%
CSc1ccc(N(C)c2nc(C)nc3c2CCC3)cc1,16.7%,55.5%,57.4%,2.72% (active),6.41% (active),-17% (active),-26.7% (active),6.42% (active),14.4%,-64.9% (active),9.33% (active),5.51% (active),92.8%,10%,44.7%,26.9%,14.3%,-16.1% (active),5.22% (active)
COC(=O)[C@]12CC[C@@H](C)[C@H](C)[C@@H]1C1=CC[C@@H]3[C@@]4(C)C[C@@H](OC(C)=O)[C@H](O)[C@@](C)(CO)[C@@H]4[C@H](O)C[C@@]3(C)[C@]1(C)CC2,-82% (active),-48.6% (active),-93.2% (active),-89.8% (active),-72.6% (active),-87.7% (active),-90.3% (active),-88.3% (active),-77.3% (active),-87.8% (active),-100% (active),-62.7% (active),-69.1% (active),-62.3% (active),-88.9% (active),-84% (active),-92.2% (active),-90% (active),-69.1% (active)
